Assay results reported in PubChem BioAssay (NCI).
“And” between values parts separate entries of the source, which are not always exact repeats. Equal values may be shown once. The panel holds about 79,000 compounds, 15% with a hit somewhere; the sample as a whole holds those more often. The source made the active and inactive calls. Rule as the data show it: active = growth inhibition above about 70%; inactive = the rest.

What was measured:
[1] = NCI Yeast Anticancer Drug Screen. Data for the rad52 strain (AID 147);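 also: 0% = growth of vehicle-treated control cultures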; conditions: S. cerevisiae rad52 mutant growth inhibition, hits give high values
Procedure, shortened: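 Screen used a yeast mutant impaired in DNA repair. After compound exposure, growth was measured. Values reflect inhibition compared with vehicle-treated cells.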

[2] = NCI Yeast Anticancer Drug Screen. Data for the wt1 strain (AID 149);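 also: 0% = growth of vehicle-treated wt1 cultures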; conditions: S. cerevisiae wt1 strain (SPY 50644) growth inhibition, hits give high values
Procedure, shortened: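 wt1 strain grown with compound or vehicle; inhibition taken from the growth difference.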

[3] = NCI Yeast Anticancer Drug Screen. Data for the rad50EPP+ strain (AID 151);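 also: 0% = growth of vehicle-treated control cultures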; conditions: S. cerevisiae rad50 mutant strain, hits give high values
Procedure, shortened: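 Exposing the rad50EPP+ strain to each compound, growth was compared with vehicle-only cultures to give inhibition.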

[4] = NCI Yeast Anticancer Drug Screen. Data for the mgt1 strain (AID 153); conditions: S. cerevisiae mgt1 mutant growth inhibition, hits give high values
Procedure, shortened: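 Genetically defined yeast (mgt1) treated with compound; inhibition of growth expressed against vehicle-treated controls.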

[5] = NCI Yeast Anticancer Drug Screen. Data for the rad50 strain (AID 155);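 also: 0% = growth of vehicle-only cultures of the same strain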; conditions: S. cerevisiae rad50 strain growth inhibition, hits give high values
Procedure, shortened: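 DNA repair mutant yeast, compound exposure, growth read-out; inhibition is taken relative to vehicle.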

[6] = NCI Yeast Anticancer Drug Screen. Data for the mec2-1 strain (AID 157); conditions: S. cerevisiae mec2-1 strain, hits give high values
Procedure, shortened: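 Readout is yeast growth inhibition, normalised to vehicle-treated controls, in the mec2-1 strain exposed to compound.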

[7] = NCI Yeast Anticancer Drug Screen. Data for the rad14 strain (AID 159);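 also: 0% = growth of vehicle-treated control cultures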; conditions: S. cerevisiae rad14 strain growth inhibition, hits give high values
Procedure, shortened: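 DNA repair-defective yeast, compound-exposed; % growth inhibition derived by comparison with vehicle-treated controls.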

[8] = NCI Yeast Anticancer Drug Screen. Data for the sgs1 mgt1 strain (AID 161);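 also: 0% = growth of cultures given vehicle only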; conditions: S. cerevisiae sgs1 mgt1 strain, hits give high values
Procedure, shortened: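 Growth of a repair-deficient yeast mutant was monitored after compound treatment and expressed as inhibition relative to vehicle-treated cultures.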

[9] = NCI Yeast Anticancer Drug Screen. Data for the CLN2oe strain (AID 163);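 also: 0% = growth of vehicle-only control cultures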; conditions: S. cerevisiae CLN2oe strain, hits give high values
Procedure, shortened: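 Values reflect how much compound exposure reduced yeast growth, referenced to vehicle-exposed cells. Assay organism is a strain with a defined genetic change affecting cell-cycle control.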

[10] = NCI Yeast Anticancer Drug Screen. Data for the cln2 rad14 strain (AID 165);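 also: 0% = growth equal to vehicle treated cultures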; conditions: S. cerevisiae cln2 rad14 strain, hits give high values
Procedure, shortened: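 Relative to vehicle controls, growth inhibition of compound-treated cln2 rad14 yeast was recorded.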

[11] = NCI Yeast Anticancer Drug Screen. Data for the bub3 strain (AID 167); conditions: S. cerevisiae bub3 mutant strain, hits give high values
Procedure, shortened: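 In this screen, a yeast mutant lacking normal mitotic checkpoint function is challenged with compound. Relative growth versus vehicle gives the inhibition value.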

[12] = NCI Yeast Anticancer Drug Screen. Data for the wt2 strain (AID 169);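 also: 0% = growth of vehicle-treated yeast cultures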; conditions: S. cerevisiae wt2 strain growth inhibition, hits give high values
Procedure, shortened: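 Values express reduction in yeast growth under compound treatment, referenced to vehicle-treated cells.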

[13] = NCI Yeast Anticancer Drug Screen. Data for the mlh1 strain (AID 171);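 also: 0% = growth of vehicle-treated control cultures of the same strain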; conditions: S. cerevisiae mlh1 strain growth inhibition, hits give high values
Procedure, shortened: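 Steps: expose the defined-mutant yeast strain to compound; expose a parallel culture to vehicle; measure growth; express compound effect as inhibition relative to the vehicle culture.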

[14] = NCI Yeast Anticancer Drug Screen. Data for the mlh1 rad18 strain (AID 175); conditions: S. cerevisiae mlh1 rad18 strain growth inhibition, hits give high values
Procedure, shortened: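 Test agents were incubated with a yeast strain of defined genotype (DNA damage repair defect). Inhibition of growth was derived by comparison with vehicle-exposed cultures.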

[15] = NCI Yeast Anticancer Drug Screen. Data for the rad18 strain (AID 177); conditions: S. cerevisiae rad18 mutant growth inhibition, hits give high values
Procedure, shortened: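 A genetically defined yeast mutant impaired in DNA damage repair was treated with test compounds, then its growth was measured against cultures receiving vehicle alone.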

[16] = at 5.0 µM (retest, dose inferred, filed as 0.5)
[17] = at 50.0 µM (retest, dose inferred, filed as 5.0)

Measured: growth inhibition

O=S(=O)(O)/C(=C\c1ccccc1)c1ccccc1 (tested in a mixture with another compound)
active: [11]; [16] 97% | [11]; [17] 95%
inactive: [1]; at 1.2 µM -3% | [1]; at 3.7 µM -2% | [1]; at 11.0 µM -6% | [1]; at 33.0 µM -5% | [1]; at 100.0 µM -8% | [2]; at 1.2 µM 1% | [2]; at 3.7 µM 0% | [2]; at 11.0 µM 1% | [2]; at 33.0 µM 0% | [2]; at 100.0 µM -1% | [3]; at 1.2 µM -3% | [3]; at 3.7 µM -2% | [3]; at 11.0 µM -3% | [3]; at 33.0 µM -3% | [3]; at 100.0 µM 3% | [4]; at 1.2 µM 0% | [4]; at 3.7 µM -1% | [4]; at 11.0 µM -1% | [4]; at 33.0 µM -2% | [4]; at 100.0 µM -2% | [5]; at 1.2 µM 0% | [5]; at 3.7 µM -5% | [5]; [16] 15% | [5]; at 11.0 µM 1% | [5]; at 33.0 µM -5% | [5]; [17] 15% | [5]; at 50.0 µM -10.3% and -8% and 14.8% | [5]; at 100.0 µM -4% | [6]; at 1.2 µM -3% | [6]; at 3.7 µM -2% | [6]; [16] 24% | [6]; at 11.0 µM -3% | [6]; at 33.0 µM -2% | [6]; [17] 24% | [6]; at 50.0 µM 2.1% and -4.7% and -21.4% | [6]; at 100.0 µM 10% | [7]; at 1.2 µM 0% | [7]; at 3.7 µM 0% | [7]; at 11.0 µM 2% | [7]; at 33.0 µM -7% | [7]; at 100.0 µM 3% | [8]; [16] 12% | [8]; [17] 3% | [8]; at 50.0 µM -28.2% and -11.8% and -14.2% | [9]; at 1.2 µM -3% | [9]; at 3.7 µM -1% | [9]; at 11.0 µM -5% | [9]; at 33.0 µM -7% | [9]; at 100.0 µM 2% | [10]; [16] 55% | [10]; [17] 23% | [10]; at 50.0 µM 28.4% and 15.9% and 9.35% | [11]; at 1.2 µM -11% | [11]; at 3.7 µM -6% | [11]; at 11.0 µM -30% | [11]; at 33.0 µM 19% | [11]; at 50.0 µM -19.1% and -0.25% and 3.5% | [11]; at 100.0 µM 1% | [12]; at 1.2 µM -2% | [12]; at 3.7 µM 0% | [12]; at 11.0 µM -4% | [12]; at 33.0 µM -2% | [12]; at 100.0 µM -2% | [13]; at 1.2 µM 0% | [13]; at 3.7 µM 2% | [13]; at 11.0 µM 1% | [13]; at 33.0 µM -22% | [13]; at 100.0 µM 10% | [14]; [16] 39% | [14]; [17] 4% | [14]; at 50.0 µM 8.8% and -6.15% and -15.1% | [15]; at 1.2 µM -2% | [15]; at 3.7 µM 2% | [15]; at 11.0 µM 5% | [15]; at 33.0 µM -5% | [15]; at 100.0 µM -11%
